# Measurements published in PMC11006913.
# Substitutions are numbered along the chain they refer to.
# Key:
# Experiment in all cases: PBM; 200 nM protein, PBS
# Conditions in all cases: dsDNA, one strand shown
# [1] = molecular target: T1, VENTX (Homo sapiens, UniProt O95231 78-163, R121Q)
# T1 sequence: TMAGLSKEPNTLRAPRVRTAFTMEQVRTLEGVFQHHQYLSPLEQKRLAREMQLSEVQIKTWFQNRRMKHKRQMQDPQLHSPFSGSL
# [2] = molecular target: T2, VENTX (Homo sapiens, UniProt O95231 78-163)
# T2 sequence: T1 sequence with Q44R
# [3] = molecular target: T3, VENTX (Homo sapiens, UniProt O95231 78-163, Y115F)
# T3 sequence: T1 sequence with Y38F, Q44R
# [4] = molecular target: CRX (Homo sapiens, UniProt O43186 26-111, R41L)
# CRX, sequence (O43186 26-111 R41L): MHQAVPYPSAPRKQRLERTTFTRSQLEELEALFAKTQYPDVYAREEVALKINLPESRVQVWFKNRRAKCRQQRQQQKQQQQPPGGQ
# [5] = molecular target: VAX1 (Homo sapiens, UniProt Q5SQQ9 86-172)
# VAX1 (Homo sapiens, UniProt Q5SQQ9 86-172), sequence (Q5SQQ9 86-172): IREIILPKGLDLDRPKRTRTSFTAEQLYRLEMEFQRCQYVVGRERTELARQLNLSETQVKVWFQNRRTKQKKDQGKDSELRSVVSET
# [6] = molecular target: VAX1 (Homo sapiens, UniProt Q5SQQ9 86-172, T142I)
# VAX1 (Homo sapiens, UniProt Q5SQQ9 86-172, T142I), sequence (Q5SQQ9 86-172 T142I): as the sequence (Q5SQQ9 86-172) above, with T57I counted along it
# [7] = molecular target: VAX1 (Homo sapiens, UniProt Q5SQQ9 86-172, K157R)
# VAX1 (Homo sapiens, UniProt Q5SQQ9 86-172, K157R), sequence (Q5SQQ9 86-172 K157R): as the sequence (Q5SQQ9 86-172) above, with K72R counted along it
# [8] = molecular target: T4, PAX4 (Homo sapiens, UniProt O43316 9-242)
# T4 sequence: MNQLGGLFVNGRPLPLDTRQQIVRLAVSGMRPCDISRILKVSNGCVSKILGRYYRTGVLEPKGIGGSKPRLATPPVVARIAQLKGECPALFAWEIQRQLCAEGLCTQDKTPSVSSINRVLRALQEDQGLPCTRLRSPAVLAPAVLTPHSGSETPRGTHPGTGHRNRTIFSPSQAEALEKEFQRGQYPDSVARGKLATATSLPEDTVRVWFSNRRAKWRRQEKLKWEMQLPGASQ
# [9] = molecular target: HOXB9 (Homo sapiens, UniProt P17482 171-250, T197M)
# HOXB9 (Homo sapiens, UniProt P17482 171-250, T197M), sequence (P17482 171-250 T197M): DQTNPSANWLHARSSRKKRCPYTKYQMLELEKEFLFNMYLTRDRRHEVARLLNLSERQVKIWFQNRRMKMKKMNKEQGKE
# [10] = molecular target: HOXC9 (Homo sapiens, UniProt P31274 178-260, K195R)
# HOXC9 (Homo sapiens, UniProt P31274 178-260, K195R), sequence (P31274 178-260 K195R): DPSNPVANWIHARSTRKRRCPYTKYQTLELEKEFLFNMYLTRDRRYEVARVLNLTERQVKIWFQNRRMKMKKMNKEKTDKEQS
# [11] = molecular target: HOXA7 (Homo sapiens, UniProt P31268 116-202)
# HOXA7 (Homo sapiens, UniProt P31268 116-202), sequence (P31268 116-202): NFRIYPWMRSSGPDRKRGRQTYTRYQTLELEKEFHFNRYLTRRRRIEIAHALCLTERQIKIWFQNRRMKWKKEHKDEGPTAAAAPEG
# [12] = molecular target: HOXC10 (Homo sapiens, UniProt Q9NYD6 254-340)
# HOXC10 (Homo sapiens, UniProt Q9NYD6 254-340), sequence (Q9NYD6 254-340): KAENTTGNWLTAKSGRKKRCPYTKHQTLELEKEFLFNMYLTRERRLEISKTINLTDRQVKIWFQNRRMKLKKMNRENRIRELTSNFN
# [13] = molecular target: HOXB9 (Homo sapiens, UniProt P17482 171-250)
# HOXB9 (Homo sapiens, UniProt P17482 171-250), sequence (P17482 171-250): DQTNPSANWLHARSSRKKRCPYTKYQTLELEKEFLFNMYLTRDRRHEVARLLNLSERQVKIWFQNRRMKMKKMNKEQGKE
# [14] = molecular target: HOXC9 (Homo sapiens, UniProt P31274 178-260)
# HOXC9 (Homo sapiens, UniProt P31274 178-260), sequence (P31274 178-260): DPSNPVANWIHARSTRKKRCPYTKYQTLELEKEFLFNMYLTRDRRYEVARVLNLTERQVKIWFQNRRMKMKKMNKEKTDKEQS
# [15] = molecular target: HOXD13 (Homo sapiens, UniProt P35453 263-343, T313R)
# HOXD13 (Homo sapiens, UniProt P35453 263-343, T313R), sequence (P35453 263-343 T313R): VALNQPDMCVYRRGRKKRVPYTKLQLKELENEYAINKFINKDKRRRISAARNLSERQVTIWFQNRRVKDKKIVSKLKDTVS
# [16] = molecular target: HOXC9 (Homo sapiens, UniProt P31274 178-260, R193K)
# HOXC9 (Homo sapiens, UniProt P31274 178-260, R193K), sequence (P31274 178-260 R193K): as the sequence (P31274 178-260) above, with R16K counted along it
# [17] = molecular target: HOXD13 (Homo sapiens, UniProt P35453 263-343)
# HOXD13 (Homo sapiens, UniProt P35453 263-343), sequence (P35453 263-343): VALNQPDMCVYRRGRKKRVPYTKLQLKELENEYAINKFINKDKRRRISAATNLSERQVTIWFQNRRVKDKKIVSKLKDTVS
# [18] = molecular target: HOXC10 (Homo sapiens, UniProt Q9NYD6 254-340, K271E)
# HOXC10 (Homo sapiens, UniProt Q9NYD6 254-340, K271E), sequence (Q9NYD6 254-340 K271E): as the sequence (Q9NYD6 254-340) above, with K18E counted along it
# [19] = molecular target: HOXD13 (Homo sapiens, UniProt P35453 263-343, T313A)
# HOXD13 (Homo sapiens, UniProt P35453 263-343, T313A), sequence (P35453 263-343 T313A): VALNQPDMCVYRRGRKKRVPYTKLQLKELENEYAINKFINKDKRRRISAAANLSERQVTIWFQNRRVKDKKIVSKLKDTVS
# [20] = molecular target: HOXB9 (Homo sapiens, UniProt P17482 171-250, R186Q)
# HOXB9 (Homo sapiens, UniProt P17482 171-250, R186Q), sequence (P17482 171-250 R186Q): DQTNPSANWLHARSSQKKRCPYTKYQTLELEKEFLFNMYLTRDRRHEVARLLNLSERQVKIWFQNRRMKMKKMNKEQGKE
# [21] = molecular target: HOXC9 (Homo sapiens, UniProt P31274 178-260, R222W)
# HOXC9 (Homo sapiens, UniProt P31274 178-260, R222W), sequence (P31274 178-260 R222W): as the sequence (P31274 178-260) above, with R45W counted along it
# [22] = molecular target: HOXA7 (Homo sapiens, UniProt P31268 116-202, W177C)
# HOXA7 (Homo sapiens, UniProt P31268 116-202, W177C), sequence (P31268 116-202 W177C): as the sequence (P31268 116-202) above, with W62C counted along it
# [23] = molecular target: T5, PAX4 (Homo sapiens, UniProt O43316 9-242, R200K)
# T5 sequence: T4 sequence with R192K
# [24] = molecular target: HOXB6 (Homo sapiens, UniProt P17509 132-218, K202E)
# HOXB6 (Homo sapiens, UniProt P17509 132-218, K202E), sequence (P17509 132-218 K202E): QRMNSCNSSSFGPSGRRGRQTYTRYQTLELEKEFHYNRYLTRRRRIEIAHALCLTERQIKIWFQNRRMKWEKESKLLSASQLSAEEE
# [25] = molecular target: HOXB4 (Homo sapiens, UniProt P17483 148-234, V174I)
# HOXB4, sequence (P17483 148-234 V174I): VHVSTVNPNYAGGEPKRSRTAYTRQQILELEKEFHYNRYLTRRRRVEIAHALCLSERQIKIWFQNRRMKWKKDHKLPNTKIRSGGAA
# [26] = molecular target: HOXB6 (Homo sapiens, UniProt P17509 132-218)
# HOXB6 (Homo sapiens, UniProt P17509 132-218), sequence (P17509 132-218): as the sequence (P17509 132-218 K202E) above, with E71K counted along it
# [27] = molecular target: T6, NKX2-6 (Homo sapiens, UniProt A6NCS4 118-204)
# T6 sequence: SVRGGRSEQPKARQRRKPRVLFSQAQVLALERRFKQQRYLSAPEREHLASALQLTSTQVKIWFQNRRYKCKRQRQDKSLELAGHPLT
# [28] = molecular target: T7, PAX4 (Homo sapiens, UniProt O43316 9-242, R200Q)
# T7 sequence: T4 sequence with R192Q
# [29] = molecular target: T8, PAX4 (Homo sapiens, UniProt O43316 9-242, F177V)
# T8 sequence: T4 sequence with F169V
# [30] = molecular target: T9, PAX4 (Homo sapiens, UniProt O43316 9-242, F177Y)
# T9 sequence: T4 sequence with F169Y
# [31] = molecular target: T10, PAX4 (Homo sapiens, UniProt O43316 9-242, R227W)
# T10 sequence: T4 sequence with R219W
# [32] = molecular target: ALX1 (Homo sapiens, UniProt Q15699 118-204, L144V)
# ALX1 (Homo sapiens, UniProt Q15699 118-204, L144V), sequence (Q15699 118-204 L144V): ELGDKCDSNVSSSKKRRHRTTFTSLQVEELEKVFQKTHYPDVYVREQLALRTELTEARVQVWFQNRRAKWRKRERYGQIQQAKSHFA
# [33] = molecular target: ALX1 (Homo sapiens, UniProt Q15699 118-204, L144R)
# ALX1 (Homo sapiens, UniProt Q15699 118-204, L144R), sequence (Q15699 118-204 L144R): as the sequence (Q15699 118-204 L144V) above, with V27R counted along it
# [34] = molecular target: ALX1 (Homo sapiens, UniProt Q15699 118-204)
# ALX1 (Homo sapiens, UniProt Q15699 118-204), sequence (Q15699 118-204): as the sequence (Q15699 118-204 L144V) above, with V27L counted along it
sequence,measurement,setting,value
CTAATCGC,binding signal,[1],"11.2 upbm affinity estimate (log intensity, higher = more binding, comparable within an allelic series)"
same,binding signal,[2],"12.3 upbm affinity estimate (log intensity, higher = more binding, comparable within an allelic series)"
same,binding signal,[3],"11.3 upbm affinity estimate (log intensity, higher = more binding, comparable within an allelic series)"
same,binding signal,[4],"11.6 upbm affinity estimate (log intensity, higher = more binding, comparable within an allelic series)"
ATAATCGG,binding signal,[1],"10.6 upbm affinity estimate (log intensity, higher = more binding, comparable within an allelic series)"
same,binding signal,[3],"10.7 upbm affinity estimate (log intensity, higher = more binding, comparable within an allelic series)"
CCGATTAG,binding signal,[1],"11.6 upbm affinity estimate (log intensity, higher = more binding, comparable within an allelic series)"
same,binding signal,[2],"12.9 upbm affinity estimate (log intensity, higher = more binding, comparable within an allelic series)"
same,binding signal,[3],"11.6 upbm affinity estimate (log intensity, higher = more binding, comparable within an allelic series)"
same,binding signal,[4],"11.4 upbm affinity estimate (log intensity, higher = more binding, comparable within an allelic series)"
CGGGCGCA,binding signal,[1],"7.97 upbm affinity estimate (log intensity, higher = more binding, comparable within an allelic series)"
same,binding signal,[2],"7.92 upbm affinity estimate (log intensity, higher = more binding, comparable within an allelic series)"
same,binding signal,[3],"7.91 upbm affinity estimate (log intensity, higher = more binding, comparable within an allelic series)"
same,binding signal,[5],"6.81 upbm affinity estimate (log intensity, higher = more binding, comparable within an allelic series)"
same,binding signal,[6],"6.96 upbm affinity estimate (log intensity, higher = more binding, comparable within an allelic series)"
same,binding signal,[7],"6.94 upbm affinity estimate (log intensity, higher = more binding, comparable within an allelic series)"
ACCGTTTA,binding signal,[1],"10.1 upbm affinity estimate (log intensity, higher = more binding, comparable within an allelic series)"
same,binding signal,[3],"10.1 upbm affinity estimate (log intensity, higher = more binding, comparable within an allelic series)"
same,binding signal,[8],"10.4 upbm affinity estimate (log intensity, higher = more binding, comparable within an allelic series)"
CCCATAAA,binding signal,[9],"9.63 upbm affinity estimate (log intensity, higher = more binding, comparable within an allelic series)"
same,binding signal,[10],"12.8 upbm affinity estimate (log intensity, higher = more binding, comparable within an allelic series)"
same,binding signal,[11],"10.4 upbm affinity estimate (log intensity, higher = more binding, comparable within an allelic series)"
same,binding signal,[12],"12.5 upbm affinity estimate (log intensity, higher = more binding, comparable within an allelic series)"
same,binding signal,[13],"12.2 upbm affinity estimate (log intensity, higher = more binding, comparable within an allelic series)"
same,binding signal,[14],"13 upbm affinity estimate (log intensity, higher = more binding, comparable within an allelic series)"
same,binding signal,[15],"11 upbm affinity estimate (log intensity, higher = more binding, comparable within an allelic series)"
same,binding signal,[16],"12.8 upbm affinity estimate (log intensity, higher = more binding, comparable within an allelic series)"
same,binding signal,[17],"12.3 upbm affinity estimate (log intensity, higher = more binding, comparable within an allelic series)"
same,binding signal,[18],"11.9 upbm affinity estimate (log intensity, higher = more binding, comparable within an allelic series)"
same,binding signal,[19],"12 upbm affinity estimate (log intensity, higher = more binding, comparable within an allelic series)"
same,binding signal,[20],"12 upbm affinity estimate (log intensity, higher = more binding, comparable within an allelic series)"
same,binding signal,[21],"11.2 upbm affinity estimate (log intensity, higher = more binding, comparable within an allelic series)"
same,binding signal,[22],"8.63 upbm affinity estimate (log intensity, higher = more binding, comparable within an allelic series)"
CCAGCTGC,binding signal,[1],"8.15 upbm affinity estimate (log intensity, higher = more binding, comparable within an allelic series)"
same,binding signal,[2],"8.27 upbm affinity estimate (log intensity, higher = more binding, comparable within an allelic series)"
same,binding signal,[3],"8.21 upbm affinity estimate (log intensity, higher = more binding, comparable within an allelic series)"
same,binding signal,[5],"7.42 upbm affinity estimate (log intensity, higher = more binding, comparable within an allelic series)"
same,binding signal,[6],"7.3 upbm affinity estimate (log intensity, higher = more binding, comparable within an allelic series)"
same,binding signal,[7],"7.2 upbm affinity estimate (log intensity, higher = more binding, comparable within an allelic series)"
CGATTACG,binding signal,[1],"10.5 upbm affinity estimate (log intensity, higher = more binding, comparable within an allelic series)"
same,binding signal,[11],"9.64 upbm affinity estimate (log intensity, higher = more binding, comparable within an allelic series)"
same,binding signal,[22],"8.74 upbm affinity estimate (log intensity, higher = more binding, comparable within an allelic series)"
CATTAATA,binding signal,[9],"10.2 upbm affinity estimate (log intensity, higher = more binding, comparable within an allelic series)"
same,binding signal,[10],"12.7 upbm affinity estimate (log intensity, higher = more binding, comparable within an allelic series)"
same,binding signal,[11],"11.5 upbm affinity estimate (log intensity, higher = more binding, comparable within an allelic series)"
same,binding signal,[12],"12.2 upbm affinity estimate (log intensity, higher = more binding, comparable within an allelic series)"
same,binding signal,[23],"11.6 upbm affinity estimate (log intensity, higher = more binding, comparable within an allelic series)"
same,binding signal,[24],"10.1 upbm affinity estimate (log intensity, higher = more binding, comparable within an allelic series)"
same,binding signal,[13],"12 upbm affinity estimate (log intensity, higher = more binding, comparable within an allelic series)"
same,binding signal,[25],"13.6 upbm affinity estimate (log intensity, higher = more binding, comparable within an allelic series)"
same,binding signal,[14],"12.6 upbm affinity estimate (log intensity, higher = more binding, comparable within an allelic series)"
same,binding signal,[16],"12.6 upbm affinity estimate (log intensity, higher = more binding, comparable within an allelic series)"
same,binding signal,[18],"11.9 upbm affinity estimate (log intensity, higher = more binding, comparable within an allelic series)"
same,binding signal,[20],"11.7 upbm affinity estimate (log intensity, higher = more binding, comparable within an allelic series)"
same,binding signal,[21],"11.1 upbm affinity estimate (log intensity, higher = more binding, comparable within an allelic series)"
same,binding signal,[22],"9 upbm affinity estimate (log intensity, higher = more binding, comparable within an allelic series)"
same,binding signal,[26],"11.9 upbm affinity estimate (log intensity, higher = more binding, comparable within an allelic series)"
ACGATTAT,binding signal,[1],"10.5 upbm affinity estimate (log intensity, higher = more binding, comparable within an allelic series)"
same,binding signal,[27],"10.7 upbm affinity estimate (log intensity, higher = more binding, comparable within an allelic series)"
CGCATTAA,binding signal,[1],"10.5 upbm affinity estimate (log intensity, higher = more binding, comparable within an allelic series)"
same,binding signal,[23],"11.7 upbm affinity estimate (log intensity, higher = more binding, comparable within an allelic series)"
same,binding signal,[3],"10.6 upbm affinity estimate (log intensity, higher = more binding, comparable within an allelic series)"
same,binding signal,[8],"12.1 upbm affinity estimate (log intensity, higher = more binding, comparable within an allelic series)"
same,binding signal,[28],"11.6 upbm affinity estimate (log intensity, higher = more binding, comparable within an allelic series)"
same,binding signal,[29],"10.4 upbm affinity estimate (log intensity, higher = more binding, comparable within an allelic series)"
same,binding signal,[30],"11 upbm affinity estimate (log intensity, higher = more binding, comparable within an allelic series)"
same,binding signal,[31],"10.9 upbm affinity estimate (log intensity, higher = more binding, comparable within an allelic series)"
same,binding signal,[4],"10.9 upbm affinity estimate (log intensity, higher = more binding, comparable within an allelic series)"
GGCGATTA,binding signal,[1],"11 upbm affinity estimate (log intensity, higher = more binding, comparable within an allelic series)"
same,binding signal,[32],"8.58 upbm affinity estimate (log intensity, higher = more binding, comparable within an allelic series)"
same,binding signal,[33],"8.54 upbm affinity estimate (log intensity, higher = more binding, comparable within an allelic series)"
same,binding signal,[34],"9.05 upbm affinity estimate (log intensity, higher = more binding, comparable within an allelic series)"
